The full list was thinned out, with hits kept by preference.
SF1 inhibitor: blocks the human nuclear receptor SF-1 | Q13285 | 65,000 tested, 0.55% active | CHO-K1 Gal4-SF-1 LBD luciferase reporter | inhibition, % at 10 µM | AID 525;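 active = inhibition above the mean inhibition of all tested compounds plus 3 SD, cut at about 48% in these data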
Target sequence (Q13285 whole entry, looked up, the tested form may be a part): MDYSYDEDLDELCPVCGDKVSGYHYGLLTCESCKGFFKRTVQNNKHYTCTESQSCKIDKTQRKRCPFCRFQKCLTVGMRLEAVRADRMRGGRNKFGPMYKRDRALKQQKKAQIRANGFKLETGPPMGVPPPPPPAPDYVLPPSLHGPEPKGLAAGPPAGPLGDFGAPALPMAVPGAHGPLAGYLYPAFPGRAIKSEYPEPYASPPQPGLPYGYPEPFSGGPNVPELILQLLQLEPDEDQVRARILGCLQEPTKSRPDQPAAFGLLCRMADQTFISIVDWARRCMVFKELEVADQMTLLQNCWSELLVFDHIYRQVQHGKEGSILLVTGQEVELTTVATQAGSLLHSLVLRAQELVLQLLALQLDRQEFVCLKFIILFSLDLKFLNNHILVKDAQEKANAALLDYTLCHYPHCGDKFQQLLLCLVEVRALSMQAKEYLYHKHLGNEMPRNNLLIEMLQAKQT
Numbers stand for hits; n = inactive.

SMILES	SF1 inhibitor
Nc1nc(N)c2sc3nc4c(cc3c2n1)CCC4	n
Cc1cc2c(cc1C)NC(c1c(C)n(C)n(-c3ccccc3)c1=O)C1=C(CC(C)(C)CC1=O)N2 (centres undefined)	n
C=CCSc1nncn1/N=C/c1ccc(OC)cc1	n
CCCCNC(=O)c1nnn(-c2ccccc2)c1N	n
COc1ccccc1CC1(C)NC(=O)N(CC(=O)N2CC(C)OC(C)C2)C1=O (centres undefined)	n
Cc1csc(SCC(=O)c2cc(C)n(Cc3cccs3)c2C)n1	60
CC(=O)Nc1ccc(SCC(=O)c2cc(C)n(Cc3cccs3)c2C)cc1	58
Cn1c(-c2ccc(Br)o2)nc2ccccc21	n
CCOC(=O)CSc1nc2ccccc2c(=O)n1NC(=O)c1ccccc1	n
CC[C@H]1OC(=O)C[C@@H](O)[C@H](C)[C@@H](O[C@@H]2O[C@H](C)C[C@H](N(C)C)[C@H]2O)[C@@H](CC=O)C[C@@H](C)C(=O)C=C[C@]2(C)O[C@H]2[C@@H]1C	n
Cc1nc2ccc(NC(=O)Cc3cccs3)cc2s1	n
N#Cc1c(NC(=O)CN2CCN(S(=O)(=O)c3ccc4c(c3)OCCO4)CC2)sc2c1CCC2	n
CCN1CCN(c2ncc(C(=O)N3CCCc4ccccc43)c3ccccc23)CC1	n
O=C(CN(Cc1ccco1)C(=O)CNS(=O)(=O)c1ccc(F)cc1)NCCc1ccccc1	n
C=CCn1c(C)cc(C(=O)CSc2nnc(NCc3ccccc3)s2)c1C	n
COC(=O)Cc1[nH]nc2c1C(c1cccc(OC)c1OC)C(C#N)=C(N)O2 (centres undefined)	n
Cc1cccc(-n2ncc3c(NCc4ccco4)ncnc32)c1	n
O=C(COc1ccccc1)Nc1ccc(-c2nnc(-c3ccco3)o2)cc1	n
CC(C)(C)NC(=O)CSc1nnc(Cc2ccc3c(c2)OCO3)n1C1CCCCC1	n
O=S(=O)(Nc1cccc2ncccc12)c1cccs1	96
COc1ccc2sc(NC(=O)CC(C)C)nc2c1	n
Cc1ccc(-c2csc3ncnc(Sc4nnc(CN5CCCCCC5=O)o4)c23)cc1	71
O=C1/C(=C/Nc2ccc3c(c2)OCO3)CCc2ccccc21	74
CCS(=O)(=O)Nc1cc(-c2nc3cccnc3s2)ccc1C	n
O=C(Nc1ccc(N2CCOCC2)c(Cl)c1)c1ccc(Br)o1	n
SMILES	SF1 inhibitor
COc1ccc(-c2nc(CSCC(=O)NCc3ccco3)c(C)o2)cc1	69
CCOc1ccc(-c2nc(CSCC(=O)NCCN3CCOCC3)c(C)o2)cc1	65
CCOC(=O)COc1nc(Nc2ccccc2C)nc(N(C)C)n1	n
CCOc1ccc(S(=O)(=O)N(CC(=O)O)c2ccc(C)cc2)cc1	n
CCOC(=O)Cc1cn2c(=O)cc(CSCC(=O)Nc3ccc(C)c(C)c3)nc2s1	n
COC(=O)c1ccc(C(c2c(N)n(Cc3ccccc3)c(=O)n(C)c2=O)N2CCOCC2)cc1 (centres undefined)	n
CCOC(=O)c1sc(-c2ccc(OC)cc2)cc1N	n
CCOc1ccc(OCC)c(NC(=O)CSc2nc3c(c(=O)n(C)c(=O)n3C)n2C(C)C)c1	n
O=C(CSC1=NCCN1)NC12CC3CC(CC(C3)C1)C2	n
O=C(CCN1CCN(c2ccccc2)CC1)Nc1nccs1	n
CN(C)c1ccc(-c2nc3ccccc3n2C)cc1	59
CN=Cc1cc(-c2ccccc2)sc1O	n
CN(C)c1ccc(NC(=O)Nc2cccc(Cl)c2)cc1	n
Cc1cccc(-n2ncc3c(NCc4ccccc4)ncnc32)c1	n
Cc1cc(C(=O)OCC(=O)N2CCc3ccccc32)c(C)o1	n
COc1ccc(-c2nnc(SCC(=O)c3cc(C)n(Cc4cccs4)c3C)o2)cc1	n
c1ccc(-n2ncc3c(NCCN4CCCCC4)ncnc32)cc1	n
CCCOc1ccc(-c2nnc(-c3ccco3)o2)cc1	64
COc1ccc(-n2ncc3c(N(C)C4CCCCC4)ncnc32)cc1	74
CCCn1c(C)cc(C(=O)CN2C(=O)c3ccccc3C2=O)c1C	n
COc1ccc(-c2nnc(SC(C)C(=O)Nc3ccc4c(c3)OCCO4)o2)cc1 (centres undefined)	n
O=C(OCC#CCSc1nc2ccccc2o1)c1ccco1	n
COc1cc(SC)ccc1C(=O)Nc1ccccc1C#N	n
CC12CCC(C(=O)N3CCN(C(=O)C45CCC(C)(C(=O)O4)C5(C)C)CC3)(OC1=O)C2(C)C	n
CCN(CC)S(=O)(=O)c1cc(C(=O)Nc2ccc(Cl)cn2)ccc1C	n
SMILES	SF1 inhibitor
CCOC(=O)Cn1c(=O)oc2cc(S(=O)(=O)NCc3cccs3)ccc21	n
CCn1c(-c2ccc(N(C)C)cc2)nc2ccccc21	n
COc1ccc(-c2cc(C(=O)O)c(C)o2)cc1OC	51
CCN(CC)C(=O)Oc1ccccc1NC(C)=O	n
COc1ccc(C2=NOC(C(=O)NCCCN3CCOCC3)C2)cc1 (centres undefined)	n
C=CCn1c(C)cc(C(=O)CSc2nnc(Cc3ccccc3)o2)c1C	n
O=C(CCCC(=O)N(CC(=O)NC1CCCCC1)Cc1ccc2c(c1)OCO2)Nc1ccccn1	n
COc1ccc(C2=CSC3=NCCN23)cc1F	n
CCOC(=O)N1CCC(N2C(=O)c3ccc(C(=O)Nc4ccc(F)cc4F)cc3C2=O)CC1	n
CSc1nc(-c2ccccc2)nc2[nH]ccc(=O)c12	n
CCCOCCOC(=O)c1[nH]c2c(c1C)C(=O)CC(c1cc(OC)ccc1OC)C2 (centres undefined)	n
CC(=O)c1c(C)[nH]c(C(=O)Nc2ccc3c(c2)OCCO3)c1C	n
CCc1ccc(NC(=O)c2cnc3n(c2=O)CCS3)cc1	n
O=C(Nc1cccc(C(F)(F)F)c1)C1CCN(S(=O)(=O)c2cnc[nH]2)CC1	n
COC(=O)c1ccc(C(=O)OC)c(NS(C)(=O)=O)c1	n
Cc1cccc(-n2ncc3c(N(C)C4CCCCC4)ncnc32)c1	77
COc1cc(C2C(C#N)=C(N)Oc3cc(C)n(CC4CCCO4)c(=O)c32)cc2c1OCO2 (centres undefined)	n
CCc1ccc2oc(-c3cc(N)ccc3Cl)nc2c1	n
CCN(CC)C(=O)CSc1ncnc2c(-c3cccs3)nsc12	n
COC(=O)C(Nc1nccs1)(OC)C(F)(F)F (centres undefined)	n
COc1ccc(-c2noc(-c3ccco3)n2)cc1OC	n
CN(C)S(=O)(=O)c1ccc(NC(=O)c2ccccn2)cc1	n
O=C(Nc1ccc(N2CCOCC2)cc1)c1cnsn1	69
Cc1ccccc1NS(=O)(=O)c1ccc(OCC(=O)N2CCCC2)cc1	n
COC(=O)c1ccc(CSc2nc3c(c(=O)n2-c2ccc(Br)cc2)SCC3)o1	n
SMILES	SF1 inhibitor
COC(=O)C1=C(N)N(c2ccc(F)cc2)C2=C(C(=O)CCC2)C1c1ccc2c(c1)OCO2 (centres undefined)	n
Cc1oc(-c2ccc3c(c2)OCCO3)cc1C(=O)O	81
Cc1ccc(NC(=O)CS(=O)CC(=O)NCC2CCCO2)cc1 (centres undefined)	n
CCc1ccc(-c2nc(CSCC(=O)N3CCN(c4ncccn4)CC3)c(C)o2)cc1	51
CC1CCN(C(=O)c2ccc(NC(=O)C3CCCO3)cc2)CC1 (centres undefined)	n
Cc1noc(C)c1COC(=O)c1cccnc1SCC(=O)Nc1ccc2c(c1)OCO2	n
COc1ccccc1OC(=O)C1CC(=O)N(c2ccc(Cl)cc2)C1 (centres undefined)	n
Cc1cccc(N(C)C(=S)Oc2ccc3ccccc3c2)c1	n
CCOC(=O)Cn1c(=O)c2c(nc(Br)n2Cc2ccc(Cl)cc2)n(C)c1=O	n
O=C1c2ccccc2C(O)N1Cc1ccc2c(c1)OCO2 (centres undefined)	n

Compound activity as filed in PubChem BioAssay.
